Inconclusive results are not listed. A call without a number means that no potency is given here. Active and inactive are the calls of the source. Calls come from the whole dose curve; as a rule, active = well fitted curve in the direction sought with a large enough effect; inconclusive = small, poorly fitted or top-dose-only effect, or another doubt; inactive = no such curve, though single readings can be large; an effect the other way counts as inactive or inconclusive. Bridge positions count the residues as written; N and C are the ends. Square brackets hold non-standard residues; d marks the D form. Side chains are listed from the residue outwards. Peptide text beside a SMILES is read from it. * marks the point of attachment. Phg(4-OMe) = COc1ccc([C@H](N)C(=O)O)cc1; d(aIle) = CC[C@H](C)[C@@H](N)C(=O)O; d(aThr) = C[C@@H](O)[C@@H](N)C(=O)O; NMeF = CN[C@@H](Cc1ccccc1)C(=O)O; Isobutyryl = CC(C)C(=O)*
target: Nuclear receptor subfamily 1 group I member 3 (Homo sapiens) (UniProt Q14994); assay: qHTS for Constitutive Androstane Receptor (CAR) Agonist screened against the NCATS CANVASS Library (AID 1347373); settings: HepG2-hCAR-CYP2B6 luciferase reporter, ONE-Glo luminescence; series mostly up to 46.1 µM;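 note: every well also contained 1.5 µM PK11195 alongside the test compound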
Sequence (Q14994 whole entry, looked up): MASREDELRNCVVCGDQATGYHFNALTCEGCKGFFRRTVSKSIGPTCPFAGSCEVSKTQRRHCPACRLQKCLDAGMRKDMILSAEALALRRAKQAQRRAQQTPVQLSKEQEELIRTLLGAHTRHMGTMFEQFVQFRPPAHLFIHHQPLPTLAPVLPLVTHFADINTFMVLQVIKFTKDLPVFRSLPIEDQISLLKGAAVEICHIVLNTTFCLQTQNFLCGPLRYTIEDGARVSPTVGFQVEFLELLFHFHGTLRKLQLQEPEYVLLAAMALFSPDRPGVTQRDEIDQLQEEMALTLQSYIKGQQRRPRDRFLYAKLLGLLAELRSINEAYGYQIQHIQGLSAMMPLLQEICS
Summary of the method: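 CAR agonism is scored as CYP2B6-promoter luciferase induction in a double-stable transfected HepG2 line, where 1.5uM PK11195 is included in each well. Compounds were tested over a 24hr exposure.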

| Structure (SMILES) | Potency |
| --- | --- |
| Oc1ccc(C2Oc3cc(O)c4c(c3[C@@H]2c2cc(O)cc(O)c2)[C@H]2C(c3ccc(O)cc3)c3c(O)cc5c(c3[C@H]2C4c2ccc(O)cc2)[C@H](c2cc(O)cc(O)c2)C(c2ccc(O)cc2)O5)cc1 (some centres not stated) | inactive |
| COc1cc(O)c(C(=O)[C@@H]2[C@H](CC=C(C)C)C(C)=CC[C@H]2c2ccccc2)c(O)c1 | inactive |
| COc1cc(/C=C/C(=O)OC[C@@H](Cc2ccc(O)c(OC)c2)[C@@H](COC(=O)/C=C/c2ccc(O)c(OC)c2)Cc2ccc(O)c(OC)c2)ccc1O | inactive |
| C=CC(CCCCC)C1C(=O)NC(=O)C1C(=O)C1C2C(C)CC(C(=O)O)CC2CC1(O)C(=O)/C=C/C (configuration not stated) | inactive |
| C[C@]12CCC[C@](C)(C(=O)O)[C@@H]1CC[C@@]1(C)c3cocc3CC[C@H]21 | inactive |
| COc1c(O)cc2c(c1O)C(=O)c1c(coc1C)C2=O | inactive |
| CC(C)C[C@@H]1c2c(O)c(C=O)c(O)c(C=O)c2O[C@]2(C)C=C[C@@H](C(C)C)C[C@H]12 | inactive |
| CO[C@H]1[C@@H](OC(=O)/C(C)=C\[C@@H]2O[C@@H]2[C@H]2O[C@H]2C)[C@H](O)[C@H](OCC23C[C@@H]4[C@H](C)CC[C@H]4C4(C=O)CC2C=C(C(C)C)C34C(=O)O)O[C@@H]1C (some centres not stated) | inactive |
| C/C=C/C1C=CC2CC(C)CC(C)C2C1C(=O)CC(=O)NC(CO)C/C=C/CCCCC (configuration not stated) | inactive |
| CC[C@H]1[C@H](C)[C@H](c2cc(OC)c(OC)cc2OC)[C@@H](C)[C@H](c2cc(OC)c(OC)cc2OC)[C@@]12C=C(OC)C(=O)C=C2OC | inactive |

tested on: not listed separately; assay: qHTS for Hypoxia signaling pathway (HIF-1) antagonists against the NCATS CANVASS Library (AID 1347374); settings: HRE-bla ME-180 cells, HIF-1 beta-lactamase reporter, CoCl2; series mostly up to 38.3 µM; note: nearly all actives have a fitted effect of over 60% in size; note: potency is the fitted concentration of half-maximal effect;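 for activity change, negative = inhibition: HRE-bla ME-180 cells stimulated with cobalt chloride to stabilize HIF-1alpha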
Summary of the method: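 HRE-bla ME-180 cells (2,000/well, 0.5% dialyzed FBS) were pre-incubated 5 h, then given an 11-point compound series plus CoCl2 (60 uM solution as added) for 17 h at 37C. CCF4 β-lactamase read (ex 405, em 460/530 nm) after 2 h at RT.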

| Structure (SMILES) | Potency | activity change, negative = inhibition |
| --- | --- | --- |
| CCC(=O)CCCCC[C@@H]1NC(=O)[C@H]2CCCCN2C(=O)[C@H](C(C)C)NC(=O)[C@H](Cc2cn(OC)c3ccccc23)NC1=O | inactive |  |
| C/C(=C\[C@H](C)C(=O)CCCC1CC(=O)NC(=O)C1)[C@@H]1OC(=O)/C=C/CC/C=C/[C@H](O)[C@@H](O)[C@@H]1C | 0.374 µM (active) |  |
| C/C=C(/C)c1c(Cl)c(O)c(C)c2c1Oc1c(Cl)c(O)c(Cl)c(C)c1C(=O)O2 | 10.6 µM (active) |  |
| C=C1CC[C@@H](O[C@H]2C[C@@](O)([C@H](C)NC(=O)c3[nH]c(C)c(Cl)c3Cl)[C@H](O)[C@@H](C)O2)[C@@H]2C=C[C@H](C)C(/C(O)=C3/C(=O)[C@H](C(C)C)N([C@@H]4O[C@H](C)[C@H](OC(N)=O)[C@H](OC(C)=O)[C@@H]4OC)C3=O)[C@@H]12 (some centres not stated) | 16.7 µM (active) |  |
| COc1ccc([C@@H]2CC(=O)c3c(cc(O)c(C/C=C(\C)CCC=C(C)C)c3O)O2)cc1 |  | 8.62% [at 7.64 µM] (inactive) |
| O=c1cc(-c2ccc(O)c(O)c2)oc2cc(O[C@@H]3O[C@H](CO)[C@@H](O)[C@H](O)[C@H]3O)cc(O)c12 | inactive |  |
| CC[C@H](C)[C@H]1NC(=O)[C@@H](NC(=O)C(C)C)[C@@H](C)OC(=O)[C@H](COC(=O)CNC(C)=O)NC(=O)[C@@H]([C@@H](C)O)NC(=O)[C@H](Cc2ccccc2)N(C)C(=O)[C@H](c2ccc(OC)cc2)NC1=O (Isobutyryl-T[d(aIle)][Phg(4-OMe)][NMeF][d(aThr)]S([Gly-Ac]); ester 1-C) | inactive |  |
| C/C1=C/[C@@H](C)[C@H](O)[C@@H](O)/C=C/CC/C=C/C(=O)O[C@@H]1[C@H](C)C(=O)CCCC1CC(=O)NC(=O)C1 | inactive |  |
| CC(=O)Oc1cc2c(c(OC(C)=O)c1C1CCc3cc(Cl)c(Cl)n31)C(=O)n1c-2cc(Cl)c1Cl (configuration not stated) | 3.34 µM (active) |  |
| COc1ccc2[nH]c3c(c2c1)CCN1C[C@H]2C[C@@H](OC(=O)c4cc(OC)c(OC)c(OC)c4)[C@H](OC)[C@@H](OC)[C@H]2C[C@H]31 | inactive |  |
| O[C@H]1c2ccccc2-c2c3c(cc4c2[C@@H]1NCC4)OCO3 | 18.8 µM (active) |  |
| CC(C)=CC[C@H]1C[C@@]2(CC=C(C)C)C(=O)[C@](CC=C(C)C)(C(=O)C(C(=O)c3ccccc3)=C2O)C1(C)C | 5.94 µM (active) |  |
| CC(=O)O[C@H]1c2ccccc2-c2c3c(cc4c2[C@@H]1N(C(C)=O)CC4)OCO3 | inactive |  |
| C=C[C@](Cl)(CBr)CCC=C(C)C | inactive |  |
| C=C1CC[C@@H](Br)C(C)(C)[C@]12CC=C(C)C(=O)C2 | inactive |  |
| C[C@H]1C=C[C@H]2CCCC[C@@H]2[C@H]1C(=O)[C@H]1CC2=C(C(=O)O)CCN2C1=O | inactive |  |
| C/C(=C\[C@H](C)C(=O)/C=C/CC1CC(=O)NC(=O)C1)[C@@H]1OC(=O)/C=C/CC/C=C/C[C@@H](O)[C@@H]1C | 1.33 µM (active) |  |
| CC(C)[C@]12CC[C@@]3(C)[C@H](C)CC[C@H](O)[C@@]3(CC1)c1cc3c(cc12)[nH]c1ccccc13 | inactive |  |
| C/C=C1/CN2C3CC1C1C=CC(=O)N4c5ccccc5[C@@]3(C[C@@H]2C2=C[C@H]3C5CC6N(CC[C@@]67c6ccccc6N(C2=O)[C@@H]37)C/C5=C/C)[C@H]14 (some centres not stated) | 9.41 µM (active) |  |
| Oc1ccc(C2Oc3cc(O)c4c(c3[C@@H]2c2cc(O)cc(O)c2)[C@H]2C(c3ccc(O)cc3)c3c(O)cc5c(c3[C@H]2C4c2ccc(O)cc2)[C@H](c2cc(O)cc(O)c2)C(c2ccc(O)cc2)O5)cc1 (some centres not stated) | inactive |  |
| COc1cc(/C=C/C(=O)OC[C@@H](Cc2ccc(O)c(OC)c2)[C@@H](COC(=O)/C=C/c2ccc(O)c(OC)c2)Cc2ccc(O)c(OC)c2)ccc1O | 7.47 µM (active) |  |
| C=CC(CCCCC)C1C(=O)NC(=O)C1C(=O)C1C2C(C)CC(C(=O)O)CC2CC1(O)C(=O)/C=C/C (configuration not stated) | 8.38 µM (active) |  |
| C[C@]12CCC[C@](C)(C(=O)O)[C@@H]1CC[C@@]1(C)c3cocc3CC[C@H]21 | inactive |  |
| COc1c(O)cc2c(c1O)C(=O)c1c(coc1C)C2=O | 14.9 µM (active) |  |
| COc1cc2c(c(O)c1O)C(=O)c1c(coc1C)C2=O | 5.29 µM (active) |  |
| CO[C@H]1[C@@H](OC(=O)/C(C)=C\[C@@H]2O[C@@H]2[C@H]2O[C@H]2C)[C@H](O)[C@H](OCC23C[C@@H]4[C@H](C)CC[C@H]4C4(C=O)CC2C=C(C(C)C)C34C(=O)O)O[C@@H]1C (some centres not stated) | inactive |  |
| C/C=C/C1C=CC2CC(C)CC(C)C2C1C(=O)CC(=O)NC(CO)C/C=C/CCCCC (configuration not stated) | 29.8 µM (active) |  |

— PubChem BioAssay (NCATS)
